Data published in PubChem BioAssay AID485298 (National Center for Advancing Translational Sciences (NCATS), 2010).
The campaign covered roughly 320,000 compounds. About 740 (0.23%) were called active. About 2% were inconclusive and are not listed. Calls come from the whole dose curve; as a rule, active = well fitted activation curve with a large enough effect; inconclusive = small, poorly fitted or top-dose-only effect; inactive = no such curve, though single readings can be large or run the other way. The entries come from a sample that favours actives as a whole. A call without a number means that no potency is given here.
Potency is the fitted concentration of half-maximal effect.

Assay: qHTS Assay for Small Molecule Inhibitors of Mitochondrial Division or Activators of Mitochondrial Fusion; note: nearly all actives have a fitted effect of over 45% in size
Conditions: S. cerevisiae fusion-defective mutant growth rescue, CellTiterGlo 48 h; series mostly up to 46.1 µM
Source text: NIH Chemical Genomics Center [NCGC] NIH Molecular Libraries Probe Production centers Network [MLPCN] MLPCN Grant: MH081279-01 Assay Submitter (PI): Jodi M. Nunnari NCGC Assay Overview: The budding yeast S. cerevisiae is a powerful system to study mitochondrial fusion. Unlike other organisms, yeast cells without functional mitochondrial DNA (mtDNA) can be propagated and studied as long as they maintain a mitochondrial compartment and are provided with a fermentable carbon source. When mitochondrial fusion is blocked in yeast, mitochondrial tubules rapidly fragment and division continues unopposed. Under conditions where fusion is compromised in mammalian cells, nearly identical changes in mitochondrial structure have been observed. Thus, these findings indicate that steady state mitochondrial structure in cells is a characteristic and specific indicator of fusion activity. Mounting evidence has pointed to a connection between mitochondrial dynamics and apoptosis in mammalian cells. These studies indicate that in mammalian cells mitochondrial dynamics are more integrated into cellular processes than in yeast cells and have evolved not only to distribute the organelle but also to aid in the regulation of cellular homeostasis. Mitochondrial fusion proteins attenuate apoptosis by inhibiting the release of cytochrome c from mitochondria, in part by controlling cristae structures. Thus, small molecules that inhibit mitochondrial […] may promote apoptosis and potentially act as novel chemotherapeutics and stimulation of apoptosis has become an attractive target of anti-cancer therapies. To identify inhibitors of mitochondrial division, we exploit the growth phenotypes of mitochondrial fusion-defective mutants. The temperature sensitive fusion alleles, such as fzo1-1 and mgm1-5, cause mitochondrial membranes to fragment in cells under non-permissive conditions and cells lose mtDNA, and are unable to grow in the presence of non-fermentable carbon source glycerol. Inhibiting mitochondrial division rescues growth. We have developed and optimized a luminescence cell viability assay in 1536 well format for the identification of inhibitors in the yeast mitochondrial fusion-defective assay.
The yeast glycerol stocks where kindly supplied by the laboratory of Dr. Jodi Nunnari, University of California, Davis. All yeast glycerol stock solutions were stored in single use aliquots at -80C. The CellTiterGlo luminescence reagent, containing luciferase and luciferin, were purchased from Promega, and the reagents were stored according to manufacturer's instructions. The Buffer components for the YPEG yeast growth medium were purchased from Sigma-Aldrich (St. Louis, MO). YPEG growth medium: 1% (w/v) yeast extract, 2% (w/v) Bacto-peptone, 3% Ethanol, 3% glycerol, 0.4mM Tryptophan, 0.36mM Adenine. qHTS Assay Protocol: 1.#Dispense 2.5 ul yeast growth medium per 1536 well plate. 2.#Transfer 23 nl per well of compound to plate. 3.#Dispense 2.5 ul yeast solution at appropriate seeding density per well. 4.#Incubate for 48 hours at 37C. 5.#Dispense 5 ul of CellTiterGlow solution per well. 6.#Incubate at ambient for 10 minutes. 7.#Read using bio-luminescence protocol on Viewlux.
In the case of `O=C1NC(=O)C(CCc2ccccn2)(Cc2cccc(Cl)c2Cl)C(=O)N1c1ccc(Br)cc1` (stereo not given), the Potency was 11.2 µM (active). With `Cc1nn(Cc2ccccc2Cl)c(Cl)c1C(=O)OC(C(=O)NC(N)=O)C(C)C` (stereo not given) the Potency was “inactive”. In the case of `O=C(COc1ccc2ccccc2c1)N1CCN(Cc2ccncc2)CC1`, the Potency was “inactive”. For `CC1=CC(=Cc2sc3ccccc3[n+]2C)C=C(C)O1`, the Potency was “inactive”. With `C=CCN1C(=O)C2(C(C(=O)OCC)=C(N)Oc3c2c(=O)oc2ccccc32)c2ccccc21` (stereo not given) the Potency was “inactive”. For `N[C@@H](Cc1c[nH]c2ccccc12)c1nnc(SCc2c(F)cccc2Cl)o1`, the Potency was “inactive”. For `CC(=O)NBr`, the Potency was “inactive”. In the case of `c1ccc2c(c1)[I+]c1ccccc1-2`, the Potency was 0.291 µM (active). For `Clc1ccc2nc3c(c(-c4ccccc4)c2c1)CNCC3`, the Potency was “inactive”. For `C=CCN1CCC23c4c5ccc(O)c4O[C@H]2C(=O)CC[C@@]3(O)C1C5` (stereo not given in full), the Potency was “inactive”.
